Results published in PubChem BioAssay (NCI).
About 83,000 compounds went through this panel and 20% of them were active in at least one assay; those are over-represented in the sample as a whole.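 Values shown are percent growth following 48 h exposure of cells in 96-well plates to a single concentration of compound; below 10 was considered active.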 A number with no mark means an inactive call. Activity calls are given as the source filed them.

Tests used:
Experiment in all cases: NCI-60 one-dose screen, 48 h (100 = growth as untreated, 0 = no growth, -100 = all killed)
Settings in all cases: 10 µM unless noted
[1] = system: HCT-15 colon
[2] = system: HT29 colon
[3] = system: SNB-75 CNS
[4] = system: SNB-19 CNS
[5] = system: U251 CNS
[6] = system: PC-3 prostate
[7] = system: SK-MEL-5 melanoma
[8] = system: UACC-62 melanoma
[9] = system: LOX IMVI melanoma
[10] = system: SK-MEL-28 melanoma

Row | Structure (SMILES) | growth [1] | growth [2] | growth [3] | growth [4] | growth [5] | growth [6] | growth [7] | growth [8] | growth [9] | growth [10]
1 | CCn1cc(C(=O)N/N=C/c2cccc(F)c2)c(=O)c2cc(F)c(N3CCNC(C)C3)c(F)c21 (stereo not given) | -81.8% (active) | -87.2% (active) | 90.1% | -59.4% (active) | -74.3% (active) | 69.6% | 52.6% | 64.8% | -90.9% (active) | -64.3% (active)
2 | CNC(=O)NCC1OC(n2cnc3c(NC(=O)Nc4ccccc4)ncnc32)C2OC(=O)CC12 (stereo not given) | 92.2% | 110% | 96.7% | 103% | 96.2% | 99.8% | 110% | 99.2% | 62.7% | 107%
3 | CCOC(=O)NC(=S)n1oc(=O)c2ccccc21 | 103% | 105% | 94.7% | 104% | 98.6% | 98.3% | 108% | 93.3% | 96.8% | 103%
4 | c1cc(OCCN2CCCCCC2)ccc1CNc1ccc2nc(CCC3CCCCC3)[nH]c2c1 | 3.08% (active) | 8.15% (active) | 74.2% | 79.5% | 45.2% | 50.5% | -86.3% (active) | 83.9% | -67.4% (active) | -8.14% (active)
5 | O=C(Nc1ccc(Nc2ccncc2)cc1)c1ccc(Nc2ccnc3ccc([N+](=O)[O-])cc23)cc1 | 99.3% | 102% | 97.8% | 117% | 95.5% | 80.3% | 97.5% | 101% | 90.6% | 109%
6 | CC(O)CNC(Cc1ccccc1)c1ccc2c(c1)OCO2 (stereo not given) | 104% | 65.5% | 90.2% | 101% | 97.3% | 65.8% | 100% | 91.4% | 92.5% | 72.3%
7 | O=C1CCCC1[n+]1ccccc1 (stereo not given) | 97.1% | 61.4% | 86.3% | 103% | 84.4% | 81.7% | 104% | 96.5% | 99% | 84.3%
8 | Cc1nc(N/N=C/c2cn(-c3ccccc3)nc2-c2cc3ccccc3oc2=O)sc1N=Nc1ccccc1 | 56.1% | 85.2% | 50.4% | 91.9% | 93.1% | 85.8% | 93.3% | 71% | 89.5% | 87.6%
9 | COC(=O)Cn1c2c(c3c(OC)cccc31)C(=O)c1ccccc1-2 | 101% | 95.8% | 90.8% | 90.5% | 89.9% | 87.4% | 102% | 93.3% | 91.8% | 97.1%
10 | COc1ccc2c(c1)c(-c1nc(-c3ccc4ccccc4c3)cs1)cn2C | 73% | 51.3% | 109% | 99.8% | 91% | 87.1% | 94.5% | 91.3% | 86% | 89.6%
11 | COCC(=O)Oc1cc(-c2ccc(C)cc2C)c(OC(=O)COC)c(-c2ccc(C)cc2C)c1 | 10.2% | 34.3% | 80.4% | 60.9% | 46.7% | 43.4% | 13.7% | 45.1% | 35.6% | 87.9%
12 | CN(C)CCn1c(=O)c2ccccc2n2nc3ccccc3c12 | 84.1% | 78.9% | 93.5% | 78.1% | 88.8% | 99.3% | 87.2% | 72.7% | 56.4% | 116%
13 | CN(C)c1ccc(CNCCO)cc1 | 106% | 69.1% | 101% | 98.5% | 89.4% | 68.5% | 99.9% | 90.2% | 102% | 81.7%
14 | Cn1c(=O)[nH]c(=O)c2nc3c(nc21)-c1ccccc1C3=O | 102% | 101% | 88.9% | 98.1% | 106% | 95.8% | 98.5% | 91.2% | 95.9% | 97.4%
15 | COc1ccc(N/N=C/c2cn(-c3ccc(C(=O)O)cc3)nc2-c2cc3ccccc3oc2=O)cc1 | 30% | 63.1% | 82.1% | 75.9% | 107% | 63.5% | 39.5% | 22.6% | 25.7% | 69.5%
16 | CCN(CC)CCN1C(=O)c2c(c3c4ccccc4[nH]c3c3ccc4ccccc4c23)C1=O | -74.4% (active) | -45.5% (active) | 76.1% | 84.9% | -89.3% (active) | -74.6% (active) | -23% (active) | 76.8% | -88.3% (active) | 0.268% (active)
17 | COc1ccc(-c2nc3ccc(C)cc3c3c2c(=O)n(C)c(=O)n3C)cc1OC | 108% | 108% | 92.9% | 98.7% | 96.9% | 97.5% | 103% | 89.5% | 95.6% | 112%
18 | CCN1C(=O)N(CC)C2C1NN=c1s/c(=C\c3ccc(OC)cc3)c(=O)n12 (stereo not given) | 10.3% | 3.44% (active) | 23% | 26.9% | 7.45% (active) | 26.5% | -10.8% (active) | 23.9% | 17.1% | 56.4%
19 | Cn1cc(-c2nc3c(F)cc4[nH]ncc4c3c3c2CCCC3)c(C(F)(F)F)n1 | 23.7% | 37.1% | 22.5% | 75.3% | 59.8% | 0.262% (active) | 40.2% | 29.5% | 28.7% | 51%
20 | COC12C=C/C(=C(/C(=O)OCCSc3ccnn3C)C(=O)CCCCCCCCC3(OC)C=C/C(=C(/C(=O)OCCSc4ccnn4C)C(=O)CCCCCCCC1)O3)O2 | -19.5% (active) | 11.9% | 56.8% | 32.9% | -3.32% (active) | 15.8% | -70% (active) | -56.3% (active) | -68.6% (active) | -9.65% (active)
21 | Cc1sc2nc(NCCN)[nH]c(=O)c2c1C | 92.8% | 95.1% | 67.4% | 87.5% | 95.9% | 93.3% | 96% | 95.4% | 91.3% | 98.4%
22 | COc1ccc(-c2cc(-c3cc(OC)ccc3OC)nc(SCC(C)=O)c2C#N)cc1 | 52.7% | 81.8% | 42.7% | 75.8% | 74.4% | 56.2% | 65.7% | 67.1% | 57.9% | 68%
23 | Cc1nc2sc(C(=O)Nc3ccccn3)c(N)c2cc1C(C)O (stereo not given) | 36.4% | 27.4% | 89.3% | 64.7% | 48.8% | 72.7% | 45% | 42.7% | 67.1% | 67.4%
24 | Cc1ccc2cnc(N)c(C#Cc3cc(C(=O)Nc4ccc(CN5CCN(C)CC5)c(C(F)(F)F)c4)cnc3C)c2c1 | -40.5% (active) | -62.7% (active) | -17.1% (active) | 17.4% | -80.7% (active) | -86.9% (active) | 26.8% | 7.26% (active) | -71% (active) | -84.9% (active)
25 | COC1C(O)CC(OC2CC(OC3CC(O[C@@H]4C(=O)c5c(cc6cc(OC7CC(OC8CC(O)C(O)C(C)O8)C(O)C(C)O7)c(C)c(O)c6c5O)CC4[C@H](OC)C(=O)C(C)=O)OC(C)C3O)OC(C)C2O)OC1C (stereo not given in full) | -2.22% (active) | -19.8% (active) | -80.9% (active) | 11.2% | 1.19% (active) | -1.97% (active) | -40.4% (active) | -30.3% (active) | -2.05% (active) | -20.6% (active)
26 | C[N+]1=C(/C=C/c2ccccc2Cl)C(C)(C)c2ccccc21 | 101% | 91.4% | 95.5% | 107% | 84.2% | 83.5% | 92.2% | 91.9% | 85.5% | 103%
